The campaign covered roughly 5,500 compounds. About 2,000 (36%) were called active. Another 18% or so got no clear call; they are omitted. Cut-off read from the data, not from the text of the source: active = normalized growth mostly below about 0.91 (no sharp cut-off); inconclusive = no clear call, values can overlap the other calls; inactive = mostly above about 0.92. Some of the results follow.
Assay: chemical genetic growth profiling, strain panel (AID 1159580);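 note: tested at 20 µM; growth read once vehicle control cultures reached saturation at 30 °C; 1 = growth at the plate median or of vehicle wells; lower values mean less growth of the strain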
Conditions: growth OD

Measured: normalized growth

CC(=O)Oc1c(Cl)c(C)c2c(c1Cl)OC(=O)c1c(C)c(Cl)c(OC(C)=O)c(Cl)c1O2
inactive: S. cerevisiae deletion strains, locus YBR229C, strain ROT2, active compounds read low 1.02 | S. cerevisiae deletion strains, locus YDL035C, strain GPR1, active compounds read low 0.86 | S. cerevisiae deletion strains, locus YDL074C, strain BRE1, active compounds read low 0.79 | S. cerevisiae deletion strains, locus YDL101C, strain DUN1, active compounds read low 0.946 | S. cerevisiae deletion strains, locus YDL185W, strain tfp1, active compounds read low 1 | S. cerevisiae deletion strains, locus YDR318W, strain mcm21, active compounds read low 0.946 | S. cerevisiae deletion strains, locus YDR388W, active compounds read low 0.932 | S. cerevisiae deletion strains, locus YEL061C, strain CIN8, active compounds read low 1.02 | S. cerevisiae deletion strains, locus YER110C, active compounds read low 0.992 | S. cerevisiae deletion strains, locus YER167W, strain BCK2, active compounds read low 0.985 | S. cerevisiae deletion strains, locus YGL248W, strain PDE1, active compounds read low 0.926 | S. cerevisiae deletion strains, locus YGR135W, strain pre9, active compounds read low 0.912 | S. cerevisiae deletion strains, locus YHR030C, strain SLT2, active compounds read low 0.922 | S. cerevisiae deletion strains, locus YHR079C, strain IRE1 (second series), active compounds read low 1.01 | S. cerevisiae deletion strains, locus YHR094C, strain hxt1, active compounds read low 1.01 | S. cerevisiae deletion strains, locus YHR129C, strain ARP1, active compounds read low 0.925 | S. cerevisiae deletion strains, locus YHR200W, strain rpn10, active compounds read low 0.966 | S. cerevisiae deletion strains, locus YIL066C, strain RNR3, active compounds read low 0.965 | S. cerevisiae deletion strains, locus YIL073C, strain SPO22, active compounds read low 1.03 | S. cerevisiae deletion strains, locus YIL125W, strain kgd1, active compounds read low 1.02 | S. cerevisiae deletion strains, locus YIR030C, strain dcg1, active compounds read low 0.934 | S. cerevisiae deletion strains, locus YJL095W, strain BCK1, active compounds read low 0.802 | S. cerevisiae deletion strains, locus YJL134W, strain LCB3, active compounds read low 1.04 | S. cerevisiae deletion strains, locus YJL168C, strain set2, active compounds read low 1.01 | S. cerevisiae deletion strains, locus YJL187C, strain SWE1 (second series), active compounds read low 0.913 | S. cerevisiae deletion strains, locus YJR043C, strain POL32, active compounds read low 0.921 | S. cerevisiae deletion strains, locus YLR039C, strain RIC1, active compounds read low 0.715 | S. cerevisiae deletion strains, locus YLR058C, strain SHM2, active compounds read low 0.967 | S. cerevisiae deletion strains, locus YLR102C, strain apc9, active compounds read low 1.01 | S. cerevisiae deletion strains, locus YLR262C, strain YPT6, active compounds read low 0.642 | S. cerevisiae deletion strains, locus YLR330W, strain CHS5, active compounds read low 0.922 | S. cerevisiae deletion strains, locus YLR342W, strain FKS1 (second series), active compounds read low 0.828 | S. cerevisiae deletion strains, locus YLR371W, strain rom2, active compounds read low 1.01 | S. cerevisiae deletion strains, locus YML016C, strain PPZ1, active compounds read low 1.02 | S. cerevisiae deletion strains, locus YML124C, strain tub3, active compounds read low 1.02 | S. cerevisiae deletion strains, locus YMR078C, strain ctf18, active compounds read low 0.985 | S. cerevisiae deletion strains, locus YMR307W, strain GAS1, active compounds read low 0.613 | S. cerevisiae deletion strains, locus YNL233W, strain BNI4, active compounds read low 0.934 | S. cerevisiae deletion strains, locus YNL250W, strain rad50, active compounds read low 0.98 | S. cerevisiae deletion strains, locus YNL271C, strain bni1, active compounds read low 0.993 | S. cerevisiae deletion strains, locus YNL322C, strain KRE1, active compounds read low 1.02 | S. cerevisiae deletion strains, locus YOL006C, strain TOP1, active compounds read low 0.734 | S. cerevisiae deletion strains, locus YOL012C, strain htz1 1.44 | S. cerevisiae deletion strains, locus YOR061W, strain CKA2, active compounds read low 0.988 | S. cerevisiae deletion strains, locus YOR069W, strain VPS5, active compounds read low 0.972 | S. cerevisiae deletion strains, locus YOR136W, strain idh2, active compounds read low 0.976 | S. cerevisiae deletion strains, locus YOR316C, strain cot1, active compounds read low 1.01 | S. cerevisiae deletion strains, locus YPR119W, strain clb2, active compounds read low 1.01 | S. cerevisiae deletion strains, locus YPR141C, strain kar3, active compounds read low 1.07 | S. cerevisiae deletion strains, locus YPR167C, strain met16, active compounds read low 0.942 | S. cerevisiae strains, strain wild type, active compounds read low 0.977
active: S. cerevisiae deletion strains, locus YAL013W, strain DEP1, active compounds read low 0.895 | S. cerevisiae deletion strains, locus YBR021W, strain FUR4, active compounds read low 0.851 | S. cerevisiae deletion strains, locus YCL029C, strain bik1, active compounds read low 0.853 | S. cerevisiae deletion strains, locus YDL192W, strain arf1, active compounds read low 0.825 | S. cerevisiae deletion strains, locus YDR101C, strain arx1, active compounds read low 0.883 | S. cerevisiae deletion strains, locus YDR162C, strain NBP2, active compounds read low 0.799 | S. cerevisiae deletion strains, locus YDR502C, strain sam2, active compounds read low 0.878 | S. cerevisiae deletion strains, locus YER155C, strain BEM2, active compounds read low 0.91 | S. cerevisiae deletion strains, locus YGL078C, strain dbp3, active compounds read low 0.856 | S. cerevisiae deletion strains, locus YGL086W, strain mad1, active compounds read low 0.899 | S. cerevisiae deletion strains, locus YGR229C, strain SMI1, active compounds read low 0.65 | S. cerevisiae deletion strains, locus YGR252W, strain gcn5, active compounds read low 0.693 | S. cerevisiae deletion strains, locus YKL009W, strain mrt4, active compounds read low 0.678 | S. cerevisiae deletion strains, locus YKL085W, strain MDH1 (second series), active compounds read low 1.39 [resistant] | S. cerevisiae deletion strains, locus YKL085W, strain MDH1, active compounds read low 1.39 [resistant] | S. cerevisiae deletion strains, locus YKR001C, strain vps1, active compounds read low 0.682 | S. cerevisiae deletion strains, locus YLR268W, strain sec22, active compounds read low 0.847 | S. cerevisiae deletion strains, locus YLR418C, strain cdc73, active compounds read low 0.756 | S. cerevisiae deletion strains, locus YML032C, strain rad52, active compounds read low 0.853 | S. cerevisiae deletion strains, locus YMR223W, strain ubp8, active compounds read low 0.886 | S. cerevisiae deletion strains, locus YNL067W, strain RPL9B, active compounds read low 0.846 | S. cerevisiae deletion strains, locus YNL153C, strain GIM3, active compounds read low 0.858 | S. cerevisiae deletion strains, locus YNL298W, strain CLA4, active compounds read low 0.866 | S. cerevisiae deletion strains, locus YNL307C, strain MCK1, active compounds read low 0.771 | S. cerevisiae deletion strains, locus YNR052C, strain pop2, active compounds read low 0.754 | S. cerevisiae deletion strains, locus YOL147C, strain pex11, active compounds read low 0.916 | S. cerevisiae deletion strains, locus YOR144C, strain elg1, active compounds read low 0.903 | S. cerevisiae deletion strains, locus YOR184W, strain ser1, active compounds read low 0.652 | S. cerevisiae deletion strains, locus YPR163C, strain tif3, active compounds read low 0.736 | S. cerevisiae deletion strains, strain wtn01, active compounds read low 0.856

— PubChem BioAssay AID1159580 (chemical genetic matrix, 2015)
